Laboratory results published in the OligoGym collection.

target: SLC2A8; experiment: pooled miR-30 sensor sort-seq; sequence = guide strand; settings: shRNA
Note: reference of the scale not given here.

Row | Sequence | sensor-assay potency score (higher = more potent)
1 | TAGCTGCACACAGGAGCCGAGC | -1.45
2 | TCTGCATAGAACATGACGGCGT | -0.336
3 | ATTTCGGAGATGTAGACCGGGG | -0.598
4 | TGAACACCATGACCACACCTGA | -0.865
5 | TTGGTGAGGACGCAGATGCCTG | -1.08
6 | TGAGTCAGCAGGAAGCGCGGGG | -0.717
7 | TTAGCTGCACACAGGAGCCGAG | -0.983
8 | AAAAGGACACTGAAGATGCAGA | -0.924
9 | TTTAGTTTCAGGGACACAGAAC | -0.989
10 | ATTAGCTGCACACAGGAGCCGA | -0.991
11 | TTTGTTCCAGAGTCTTTCCTTT | 0.354
12 | ATCTCTGACATGAGGAGCCAGG | -1.73

target: SLC30A10; experiment: as above; settings: shRNA

Row | Sequence | sensor-assay potency score (higher = more potent)
13 | TAACACTGCCAGTTACACGGGT | -0.383
14 | TTAGCTAGAAGTTCTAATCAGT | 0.384
15 | TTTGTTAAGACTTTGTCCGTGG | 0.766
16 | TAAGCTATGATCTCACCTGAGC | -0.73
17 | TTTTGTTAAGACTTTGTCCGTG | 0.41
18 | TTTTGGGACCATCTGTAGCAGA | -0.988
19 | TTAGAAACAAGAACTTCTTTGA | 0.415
20 | TCTGAGAATATTTTCTACCTTA | -0.0606
21 | TCTTTGAACACTGTATCCGCAG | -0.212
22 | TTAAGCATTTGAAACATTCTAT | 0.231
23 | TTAAGCTATGATCTCACCTGAG | -0.235
24 | ATTTGAAACATTCTATAGCTGC | -0.495

target: SLC30A1; experiment: as above; settings: shRNA

Row | Sequence | sensor-assay potency score (higher = more potent)
25 | TTTTCAGCTTTAGTCCTCCTGG | -0.574
26 | TAATCTCTATCACAACAGCAGG | -1.43
27 | TACACTAGCAAATTCAGGCTGA | 0.702
28 | TTTACTACTACAATCACTGAAC | -0.0512
29 | TTGATTTAGAGCCTACACTAGC | -0.669
30 | TTCACTTGTACTTCCACTGTAT | 0.732
31 | TTAATCTCTATCACAACAGCAG | 0.193
32 | TTAAGTAATGGATAGGTTGTGT | -0.332
33 | TTTGTTTAGGAACAGTTTGTAG | -1.09
34 | TTCTTCTCTAGATTGTTACTAA | -0.537
35 | TAGATTGTTACTAAGTTCTAAA | -0.976
36 | TAGTGTCCCACAACATTGCTTC | 0.199

target: SLC34A1; experiment: as above; settings: shRNA

Row | Sequence | sensor-assay potency score (higher = more potent)
37 | TTGACTAGGAGGATGAGGCAGG | 0.548
38 | TTGAGCATCTTGACTAGGAGGA | 0.961
39 | TTGGAACCCAGTGTGAGCGGGT | 0.313
40 | TTCAGGGAGTGCATCCAGCGAG | -0.619
